# Compound activity from PubChem BioAssay.
# PostGolgi ctrl: inhibits growth of the yeast control strain. efflux-deficient yeast background strain, growth absorbance A615, 16 h. inhibition, % at 10 µM. 5% of 98,000 active
# PostGolgi yeast: growth inhibition of a yeast mutant, post-Golgi transport screen. post-Golgi transport phenotypic cell assay. inhibition, % at 10 µM. 0.9% of 98,000 active. AID 739;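 also: yeast cells grown in 1536-well plates; yeast grown about 18 h at 30C before absorbance read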
# CYP2C9 act: activators of human CYP2C9. AID 1024. recombinant CYP2C9, luciferin-H conversion, luminescence; hits give high values; factor 1 = untreated enzyme, 0 = blocked. P11712. 1.4% of 96,000 active. activation factor at 5 µM;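 active = activation factor of 2 or more for CYP2C9 at a 5 µM dose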
# CYP2C19 activ: activators of human cytochrome P450 2C19. P33261. recombinant CYP2C19, luciferin-H EGE luminescence; hits give high values; 0 = fully inhibited enzyme, 1 = untreated enzyme. activation factor at 5 µM. 96,000 tested, under 10 active;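 active = activation factor of at least 2 at 5 µM in the primary screen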
# Target sequence (P33261 whole entry, looked up): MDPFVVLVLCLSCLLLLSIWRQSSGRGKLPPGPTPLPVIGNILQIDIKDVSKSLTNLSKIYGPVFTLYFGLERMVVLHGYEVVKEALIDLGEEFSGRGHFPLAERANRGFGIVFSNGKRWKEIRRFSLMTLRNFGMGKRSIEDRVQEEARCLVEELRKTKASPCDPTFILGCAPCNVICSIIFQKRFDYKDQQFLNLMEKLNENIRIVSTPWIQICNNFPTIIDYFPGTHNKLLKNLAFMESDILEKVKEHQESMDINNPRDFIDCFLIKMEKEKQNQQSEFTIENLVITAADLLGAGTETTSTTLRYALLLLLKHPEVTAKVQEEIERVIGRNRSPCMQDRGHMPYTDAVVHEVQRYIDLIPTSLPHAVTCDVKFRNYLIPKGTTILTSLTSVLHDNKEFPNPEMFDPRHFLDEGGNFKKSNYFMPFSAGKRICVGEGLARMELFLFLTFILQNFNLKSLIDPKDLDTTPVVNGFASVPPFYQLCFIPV
# CYP2C9 inh: blocks human cytochrome P450 2C9. AID 777. CYP2C9 Supersomes, luciferin-H conversion, luminescence. P11712. 20% of 96,000 active. inhibition, % at 5 µM;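 active = blocking of liver enzyme CYP2C9 beyond about 50% at 5 µM, limit read from the data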
# CYP2C19 inh: human CYP2C19 inhibition | P33261 | CYP2C19 Supersomes, luciferin-H EGE luminescence, 30 min | inhibition, % at 5 µM | 21% of 96,000 active | AID 778;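 active = CYP2C19 inhibition above a set limit at 5 µM in the primary screen, cut at about 50% in these data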
# Hits are given with their value; i = inactive; nt = not tested or not shown. Hits are enriched below; roughly 32% of the tested compounds scored in any of these assays. Rule as the data show it, unless noted: active = inhibition above about 30%; inactive = the rest.
SMILES,PostGolgi ctrl,PostGolgi yeast,CYP2C9 act,CYP2C19 activ,CYP2C9 inh,CYP2C19 inh
COc1cc(NS(=O)(=O)c2ccc(NC(=O)COc3ccccc3C)cc2)nc(OC)n1,i,i,i,i,91,i
Nc1nc2c(s1)CCc1c-2cnn1-c1ccccc1,i,i,i,i,i,52.8
Cc1ccc(NC(=O)Cn2nc([N+](=O)[O-])c(Br)c2C)cc1C,i,i,i,i,i,i
COCCNC(=O)c1c[nH]c2ccc(OC)cc2c1=O,i,i,i,i,i,i
COc1cc(C2NC(=O)NC(C)=C2C(=O)OCc2ccc(C)cc2)cc(OC)c1O (stereo not drawn),i,i,i,i,i,i
Cc1ccc(-c2nc(CS(=O)(=O)CC(=O)NC3CCCCC3C)c(C)o2)cc1 (stereo not drawn),i,i,i,i,i,i
CCC(=O)Nc1ccc(NC(=O)CSc2nnnn2C(C)C)cc1,i,i,i,i,68,i
CCOc1ccc2[nH]c(=O)c(CN(CCN3CCOCC3)Cc3nnnn3C(C)(C)CC)cc2c1,i,i,i,i,i,i
COC(=O)Cn1c(CN(Cc2ccccc2)Cc2ccccc2)nc2c1c(=O)[nH]c(=O)n2C,i,i,i,i,52.7,i
Cc1cc(C)nc(SCC(=O)NC2=NN=C(c3ccc(Br)cc3)CS2)n1,i,i,2.1,i,i,i
O=C(NC1CCCCCCC1)C1c2ccccc2C(=O)N1Cc1ccco1 (stereo not drawn),i,i,i,i,i,i
Cc1ccsc1C(=O)N(c1nc2ccccc2s1)c1c(C)cccc1C,i,i,i,i,i,i
CC(=O)COC(=O)c1cccc(N2C(=O)C3C4C=CC(C4)C3C2=O)c1 (stereo not drawn),31.4,i,i,i,i,i
COC(=O)c1ccc(S(=O)(=O)c2ccccc2)c(N)c1,i,i,i,i,70.4,94.2
Cc1ccccc1-n1c(SCC(=O)c2cc(C)n(C)c2C)nnc1-c1cccnc1,i,i,i,i,62,67
CCOC(=O)C1(P(=O)(c2ccc(Cl)cc2)c2ccc(Cl)cc2)CCC1,i,i,i,i,i,80
c1ccc(OCc2nn3c(-c4ccco4)nnc3s2)cc1,i,i,i,i,i,67
Cc1cccc(CSc2nc3sc(C)c(C)c3c(=O)n2Cc2ccco2)c1,i,i,i,i,84.5,i
CSCC[C@H](NC(=O)OC(C)(C)C)c1nnc(SCC=C(C)C)o1,i,i,i,i,56.7,51.3
Cn1cnc2c1c(=O)n(CC(O)CO)c(=O)n2C (stereo not drawn),i,i,i,i,i,i
COC(=O)c1c(NS(=O)(=O)c2ccc3ccccc3c2)sc2c1CCCC2,i,i,i,i,98,100
CNc1cccccc1=S,i,i,i,i,i,i
COCC(C)NC(C(=O)Nc1ccc(C)c(Cl)c1)c1ccccc1 (stereo not drawn),i,i,i,i,86,86
CC(C)(C)n1nnnc1C(c1ccccc1)N1CCc2ccccc2C1 (stereo not drawn),i,i,i,i,i,54
COC(=O)c1cccc(NC(=O)c2ccc3c(c2)C(=O)N(CC2CCCO2)C3=O)c1 (stereo not drawn),i,i,i,i,i,i
SMILES,PostGolgi ctrl,PostGolgi yeast,CYP2C9 act,CYP2C19 activ,CYP2C9 inh,CYP2C19 inh
Cc1cccc(CC(=O)Nc2cc(=O)n(C)c(=O)n2C)c1,i,i,i,i,i,i
Cc1cc(Nc2cnc3ccccc3n2)n(-c2ccccc2)n1,i,i,i,i,72.5,69.0
C=CCN1C(=O)C(O)=C(C(C)=O)C1c1ccccc1F (stereo not drawn),i,i,i,i,i,i
O=C(Nc1nc(-c2ccc(S(=O)(=O)N3CCCCCC3)cc2)cs1)c1ccccc1,i,i,i,i,72,i
CC(C)=C1SC(N2CCCCC2)=NC1=O,i,i,i,i,i,i
CCc1nnc(NC(=O)c2ccc(S(=O)(=O)N(CCOC)CCOC)cc2)s1,i,i,2,i,i,i
O=C(CN1C(=O)CSC1=O)Nc1ccc(C(=O)O)cc1,i,i,i,i,i,i
CCOc1cc(/C=C\[N+](=O)[O-])ccc1OCC(=O)Nc1ccccc1C,i,39,i,i,i,i
CCc1c(C)sc(NC(=O)c2cc(C)on2)c1C#N,i,i,i,i,i,i
Cc1cc(C(=O)Nc2sc3c(c2C#N)CCCCC3)cs1,i,i,i,i,i,i
CC(Oc1ccc(Cl)cc1Cl)C(=O)OCn1nnc2ccccc2c1=O (stereo not drawn),i,i,i,i,i,i
CCCN(CCC)C(=O)Cn1c2ccccc2c2nc(=O)cc(C)n21,i,i,i,i,i,i
C#CC(CC)(CC)NC(=O)c1c(C)noc1C,i,i,i,i,i,i
COC(=O)CSc1nnc(-c2ccc(NS(=O)(=O)c3ccccc3)cc2)o1,i,i,i,i,94,i
Cn1nnnc1SCC(=O)Nc1ccc(Oc2ccc(Cl)cc2)cc1,i,i,i,i,i,i
CCN(CC)S(=O)(=O)c1ccc2[nH]cc(C(=O)NCCc3ccc(OC)c(OC)c3)c(=O)c2c1,i,i,i,i,60,57
CC1(C)CC(=O)c2cnc(NC(=O)c3ccco3)nc2C1,i,i,i,i,i,i
C/C=C/c1ccc(OCCn2cncn2)c(OC)c1,i,i,i,i,i,65
O=S(=O)(Nc1ccc2c(c1)oc1ccccc12)N1CCCC1,47,i,i,i,89,i
Cc1ccc(C)c(N2CCN(C(=O)CC3Sc4ccccc4NC3=O)CC2)c1 (stereo not drawn),i,i,i,i,51,71
Clc1ccc2c(c1)c1ccccc1n2CN1CCOCC1,i,i,i,i,i,72
CSc1nsc(SCC(=O)Nc2ccc(Br)cn2)n1,38,i,i,i,i,73
CC(C)OCCCNC(=O)NC12CC3CC(CC(C3)C1)C2,i,i,i,i,i,57.0
CCCc1cc(=O)[nH]c(SCC(=O)N2CCN(c3ccc(F)cc3)CC2)n1,i,i,i,i,i,i
O=C(COC(=O)c1ccc[nH]c1=O)NC1CCCC1,i,i,i,i,i,i
CN(C)CCNC(=O)Nc1ccc(Cl)c(Cl)c1,i,i,i,i,i,i
COC(=O)c1ccccc1S(=O)(=O)N1Cc2cc([N+](=O)[O-])ccc2Oc2ccccc21,i,i,i,i,62,100
